# Source: the supplement of paper PMC10849652
# About 8,800 targets were measured; listed, in parts, are those with a hit and a random draw of the rest. About 0.5% of all pairs of compound and target were hits. Unmarked numbers belong to inactive results.
# Experiments:
# Experiment in all cases: log2 fold change, soluble protein after heating vs DMSO (PISA); higher = thermal stabilisation; K562 lysate, 10 uM; active = over 0.2 and 3.5 SD of the protein, either way, in both replicates (recomputed)
# [1] = compound: CCCS(=O)(=O)Nc1ccc(F)c(C(=O)c2c[nH]c3ncc(-c4ccc(Cl)cc4)cc23)c1F [vemurafenib]
# In short: (§1)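 Thermal stability, expressed as log-two fold change relative to solvent controls, is given from duplicates. Crude K562 extract in PBS pH 7.4 with 1 mM MgCl2, at 1 mg/mL protein, was treated with 10 μM compound for 30 min and heated in aliquots for 3 min across 48°C-58°C. After pooling, adjustment to 0.5% NP-40 at 4°C and centrifugation at 21,000xg for 90 min, supernatant protein was measured by TMTpro 16plex LC-MS/MS with channel sums equalised.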
# [2] = compound: CCCS(=O)(=O)Nc1ccc(F)c(C(=O)c2c[nH]c3ncc(Cl)cc23)c1F
# In short: as §1
# [3] = compound: CCN(CCCOc1ccc2c(Nc3cc(CC(=O)Nc4cccc(F)c4)[nH]n3)ncnc2c1)CCOP(=O)(O)O [barasertib]
# In short: as §1
# [4] = compound: CC[C@@H]1C(=O)N(C)c2cnc(Nc3ccc(C(=O)NC4CCN(C)CC4)cc3OC)nc2N1C1CCCC1
# In short: as §1
# [5] = compound: CC[C@@H]1C(=O)N(C)c2cnc(Nc3ccc(C(=O)N[C@H]4CC[C@H](N5CCN(CC6CC6)CC5)CC4)cc3OC)nc2N1C(C)C [volasertib]
# In short: as §1
# [6] = compound: CCn1c(C(=O)N(C2CC2)C2CC2)cc2c3c(ncn3C)c(Nc3cc(C)n(C)n3)nc21
# In short: as §1
# [7] = compound: CN1CCN(CCOc2cc(OC3CCOCC3)c3c(Nc4c(Cl)ccc5c4OCO5)ncnc3c2)CC1 [saracatinib]
# In short: as §1
# [8] = compound: CN1CCN(c2nc(C3=C(c4c[nH]c5ccccc45)C(=O)NC3=O)c3ccccc3n2)CC1 [sotrastaurin]
# In short: as §1
# [9] = compound: CN1CCc2c(c3ccccc3n2Cc2ccc(C(=O)NO)cc2)C1 [Tubastatin A]
# In short: as §1
# [10] = compound: CNC(=O)C1=CC=CC=C1NC2=NC(=NC=C2Cl)NC3=C(C=C(C=C3)N4CCOCC4)OC
# In short: as §1
# [11] = compound: CNC(=O)c1ccc(Nc2ncc(C(F)(F)F)c(NCc3nccnc3N(C)S(C)(=O)=O)n2)cc1 [defactinib]
# In short: as §1
# [12] = compound: CNc1nc(-c2ccc3c(N)n[nH]c3c2)cc(N2C[C@@H](C(=O)NC3CCCCC3)CC[C@H]2C)n1
# In short: as §1
# [13] = compound: COC(=O)N[C@@H](C)CNc1nccc(-c2cn(C(C)C)nc2-c2cc(Cl)cc(NS(C)(=O)=O)c2F)n1 [encorafenib]
# In short: as §1
# [14] = compound: COC(=O)[C@H](CCSC)NC(=O)C1=C(C=C(C=C1)NC[C@H](CS)N)C2=CC=CC=C2
# In short: as §1
# [15] = compound: COc1cc(Nc2ncc3c(n2)-c2ccc(Cl)cc2C(c2c(F)cccc2OC)=NC3)ccc1C(=O)O [alisertib]
# In short: as §1
# [16] = compound: COc1cc2nc(-c3cc(F)ccc3O)nc(N[C@@H]3CNC[C@H]3C(C)(C)O)c2cc1OC
# In short: as §1
# [17] = compound: COc1cc2ncnc(Nc3ccc(F)c(Cl)c3)c2cc1OCCCN1CCOCC1 [gefitinib]
# In short: as §1
# [18] = compound: CCn1cc(-c2ccnc3[nH]c(-c4cccc(CN(C)C)c4)cc23)c(-c2ccc(NC(=O)N(C)C)cc2)n1
# In short: as §1
# [19] = compound: CN1CCC(CNc2ccc3ncc(-c4cccc(OC(F)(F)F)c4)n3n2)CC1
# In short: as §1
# [20] = compound: CN1CC[C@H](c2c(O)cc(O)c3c(=O)cc(-c4ccccc4Cl)oc23)[C@H](O)C1 [alvocidib]
# In short: as §1
# UniProt O60225, sequence (O60225 whole entry, looked up): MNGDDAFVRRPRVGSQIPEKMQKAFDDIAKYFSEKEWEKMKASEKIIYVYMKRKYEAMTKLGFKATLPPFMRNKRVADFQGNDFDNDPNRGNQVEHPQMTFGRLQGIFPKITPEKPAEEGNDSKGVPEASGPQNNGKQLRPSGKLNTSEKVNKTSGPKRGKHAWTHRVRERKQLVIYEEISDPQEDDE
# UniProt P05455, sequence (P05455 whole entry, looked up): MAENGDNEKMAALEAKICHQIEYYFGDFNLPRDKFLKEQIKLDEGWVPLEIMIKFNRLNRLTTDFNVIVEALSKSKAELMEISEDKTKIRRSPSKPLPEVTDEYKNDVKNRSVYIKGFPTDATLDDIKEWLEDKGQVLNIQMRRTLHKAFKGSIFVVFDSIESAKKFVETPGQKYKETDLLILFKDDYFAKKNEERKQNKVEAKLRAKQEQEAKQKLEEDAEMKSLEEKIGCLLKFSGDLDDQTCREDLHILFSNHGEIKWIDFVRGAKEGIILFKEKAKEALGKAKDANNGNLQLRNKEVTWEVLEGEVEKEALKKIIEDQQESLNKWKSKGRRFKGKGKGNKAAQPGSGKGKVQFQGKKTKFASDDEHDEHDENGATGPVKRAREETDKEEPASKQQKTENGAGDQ
# UniProt Q15464, sequence (Q15464 whole entry, looked up): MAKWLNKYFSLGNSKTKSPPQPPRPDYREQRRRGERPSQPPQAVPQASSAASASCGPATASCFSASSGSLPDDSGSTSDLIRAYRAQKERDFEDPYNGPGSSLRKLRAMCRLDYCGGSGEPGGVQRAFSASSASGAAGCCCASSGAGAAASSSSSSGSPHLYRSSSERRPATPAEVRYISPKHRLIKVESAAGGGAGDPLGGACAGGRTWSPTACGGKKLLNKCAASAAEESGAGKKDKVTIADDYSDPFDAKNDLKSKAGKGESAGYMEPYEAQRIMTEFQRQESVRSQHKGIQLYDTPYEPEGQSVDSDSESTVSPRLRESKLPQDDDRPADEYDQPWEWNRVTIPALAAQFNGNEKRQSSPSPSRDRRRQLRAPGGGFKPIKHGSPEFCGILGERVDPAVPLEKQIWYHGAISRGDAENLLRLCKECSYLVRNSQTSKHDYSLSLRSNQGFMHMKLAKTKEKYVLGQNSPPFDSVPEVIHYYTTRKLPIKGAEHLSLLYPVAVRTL
# UniProt Q8N196, sequence (Q8N196 whole entry, looked up): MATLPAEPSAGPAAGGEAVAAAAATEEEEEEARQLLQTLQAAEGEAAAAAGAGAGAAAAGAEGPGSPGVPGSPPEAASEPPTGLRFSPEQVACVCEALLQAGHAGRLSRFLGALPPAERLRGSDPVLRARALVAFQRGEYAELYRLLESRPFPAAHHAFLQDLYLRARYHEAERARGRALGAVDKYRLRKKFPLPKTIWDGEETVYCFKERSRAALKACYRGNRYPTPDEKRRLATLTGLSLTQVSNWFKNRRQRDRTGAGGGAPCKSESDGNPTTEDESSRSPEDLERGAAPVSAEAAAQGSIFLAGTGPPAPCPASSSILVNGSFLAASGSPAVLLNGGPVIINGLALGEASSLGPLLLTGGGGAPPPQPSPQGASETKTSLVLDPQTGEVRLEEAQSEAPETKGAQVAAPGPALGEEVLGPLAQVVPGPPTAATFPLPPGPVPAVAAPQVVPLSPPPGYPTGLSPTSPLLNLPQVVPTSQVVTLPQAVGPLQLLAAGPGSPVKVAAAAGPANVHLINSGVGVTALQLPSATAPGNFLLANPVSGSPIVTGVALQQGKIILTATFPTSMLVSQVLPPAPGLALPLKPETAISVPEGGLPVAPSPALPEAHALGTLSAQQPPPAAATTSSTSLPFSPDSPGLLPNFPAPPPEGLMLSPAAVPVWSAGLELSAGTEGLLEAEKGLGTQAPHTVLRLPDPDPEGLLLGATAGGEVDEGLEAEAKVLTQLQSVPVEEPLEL
# UniProt Q15527, sequence (Q15527 whole entry, looked up): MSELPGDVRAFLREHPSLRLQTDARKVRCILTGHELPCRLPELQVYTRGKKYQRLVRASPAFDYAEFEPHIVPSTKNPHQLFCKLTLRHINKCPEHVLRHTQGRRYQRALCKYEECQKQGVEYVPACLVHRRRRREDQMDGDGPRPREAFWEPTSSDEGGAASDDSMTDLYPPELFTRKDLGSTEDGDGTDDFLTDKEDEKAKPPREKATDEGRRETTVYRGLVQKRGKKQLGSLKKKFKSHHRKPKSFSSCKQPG
# UniProt P78314, sequence (P78314 whole entry, looked up): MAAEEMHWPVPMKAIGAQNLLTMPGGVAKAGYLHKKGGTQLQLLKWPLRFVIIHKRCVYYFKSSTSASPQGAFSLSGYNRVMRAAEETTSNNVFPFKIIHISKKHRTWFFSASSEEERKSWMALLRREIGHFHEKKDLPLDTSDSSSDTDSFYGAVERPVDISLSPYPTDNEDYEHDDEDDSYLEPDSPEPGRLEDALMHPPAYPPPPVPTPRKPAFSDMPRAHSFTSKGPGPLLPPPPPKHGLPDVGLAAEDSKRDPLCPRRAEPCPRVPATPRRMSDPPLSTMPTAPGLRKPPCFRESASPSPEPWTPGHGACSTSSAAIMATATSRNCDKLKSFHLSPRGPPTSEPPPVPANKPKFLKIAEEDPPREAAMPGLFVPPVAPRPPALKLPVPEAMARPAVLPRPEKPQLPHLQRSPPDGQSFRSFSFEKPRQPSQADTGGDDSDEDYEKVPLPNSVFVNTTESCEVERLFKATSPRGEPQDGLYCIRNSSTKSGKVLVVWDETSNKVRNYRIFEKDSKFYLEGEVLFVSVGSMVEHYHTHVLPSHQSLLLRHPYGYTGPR
# UniProt O75182, sequence (O75182 whole entry, looked up): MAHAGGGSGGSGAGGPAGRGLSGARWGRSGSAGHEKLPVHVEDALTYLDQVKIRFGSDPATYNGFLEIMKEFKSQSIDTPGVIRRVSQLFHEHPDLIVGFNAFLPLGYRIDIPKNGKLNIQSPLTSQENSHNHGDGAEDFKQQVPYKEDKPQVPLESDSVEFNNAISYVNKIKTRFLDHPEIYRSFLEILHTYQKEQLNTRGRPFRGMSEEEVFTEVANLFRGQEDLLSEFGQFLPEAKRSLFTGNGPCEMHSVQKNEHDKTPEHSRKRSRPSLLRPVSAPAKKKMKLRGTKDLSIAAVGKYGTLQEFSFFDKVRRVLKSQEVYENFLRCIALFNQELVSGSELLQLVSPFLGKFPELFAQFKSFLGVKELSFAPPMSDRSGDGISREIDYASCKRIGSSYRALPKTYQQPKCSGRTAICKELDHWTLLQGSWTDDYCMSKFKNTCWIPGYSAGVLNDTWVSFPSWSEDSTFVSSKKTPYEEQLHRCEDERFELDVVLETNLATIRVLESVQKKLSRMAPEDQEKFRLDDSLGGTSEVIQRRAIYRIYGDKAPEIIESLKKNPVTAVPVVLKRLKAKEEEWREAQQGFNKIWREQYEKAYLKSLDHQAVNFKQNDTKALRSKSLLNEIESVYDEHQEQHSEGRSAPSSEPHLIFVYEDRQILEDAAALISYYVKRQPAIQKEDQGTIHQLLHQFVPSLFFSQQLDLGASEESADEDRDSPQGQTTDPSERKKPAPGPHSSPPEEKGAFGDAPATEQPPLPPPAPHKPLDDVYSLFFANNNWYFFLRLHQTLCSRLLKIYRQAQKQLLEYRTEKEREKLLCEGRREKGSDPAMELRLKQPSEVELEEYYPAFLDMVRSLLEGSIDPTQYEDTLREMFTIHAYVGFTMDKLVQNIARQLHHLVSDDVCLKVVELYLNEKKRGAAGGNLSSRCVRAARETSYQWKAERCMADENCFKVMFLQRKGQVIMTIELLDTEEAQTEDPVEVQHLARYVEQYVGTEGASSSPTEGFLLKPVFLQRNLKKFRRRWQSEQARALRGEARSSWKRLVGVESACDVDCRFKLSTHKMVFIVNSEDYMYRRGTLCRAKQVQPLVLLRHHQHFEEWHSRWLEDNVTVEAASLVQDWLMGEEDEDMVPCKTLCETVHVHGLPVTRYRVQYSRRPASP
# UniProt B2RUZ4, sequence (B2RUZ4 whole entry, looked up): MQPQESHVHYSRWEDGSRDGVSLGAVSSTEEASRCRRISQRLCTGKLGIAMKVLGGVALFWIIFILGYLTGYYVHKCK
# UniProt Q9HBM1, sequence (Q9HBM1 whole entry, looked up): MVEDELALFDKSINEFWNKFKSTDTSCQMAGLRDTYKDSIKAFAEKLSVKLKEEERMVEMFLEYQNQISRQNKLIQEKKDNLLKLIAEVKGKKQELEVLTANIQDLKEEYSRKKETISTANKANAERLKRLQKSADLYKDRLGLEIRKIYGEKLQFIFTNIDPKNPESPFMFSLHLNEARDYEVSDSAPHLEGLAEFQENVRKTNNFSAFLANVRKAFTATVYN
# UniProt Q92844, sequence (Q92844 whole entry, looked up): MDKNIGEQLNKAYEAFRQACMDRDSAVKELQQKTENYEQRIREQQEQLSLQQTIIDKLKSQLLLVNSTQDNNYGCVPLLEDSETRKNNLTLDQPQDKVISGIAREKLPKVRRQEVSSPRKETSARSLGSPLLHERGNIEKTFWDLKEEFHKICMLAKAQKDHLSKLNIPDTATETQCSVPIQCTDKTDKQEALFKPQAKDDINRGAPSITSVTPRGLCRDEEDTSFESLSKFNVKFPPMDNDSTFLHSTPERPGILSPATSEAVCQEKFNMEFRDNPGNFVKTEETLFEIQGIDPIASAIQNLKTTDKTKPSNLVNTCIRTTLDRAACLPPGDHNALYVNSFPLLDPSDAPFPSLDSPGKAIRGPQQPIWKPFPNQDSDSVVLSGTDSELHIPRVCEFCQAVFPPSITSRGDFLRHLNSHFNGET
# UniProt Q15506, sequence (Q15506 whole entry, looked up): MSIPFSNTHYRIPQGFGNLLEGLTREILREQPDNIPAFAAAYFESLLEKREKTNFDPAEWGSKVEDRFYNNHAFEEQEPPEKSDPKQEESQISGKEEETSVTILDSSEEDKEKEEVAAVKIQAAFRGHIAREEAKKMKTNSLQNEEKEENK
# UniProt Q9NZ72, sequence (Q9NZ72 whole entry, looked up): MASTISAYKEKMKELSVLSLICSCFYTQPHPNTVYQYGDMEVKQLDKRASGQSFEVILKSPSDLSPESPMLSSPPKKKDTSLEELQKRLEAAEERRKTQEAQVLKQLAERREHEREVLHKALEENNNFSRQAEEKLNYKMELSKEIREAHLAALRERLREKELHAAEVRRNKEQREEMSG
Target,log2 fold change [1],log2 fold change [2],log2 fold change [3],log2 fold change [4],log2 fold change [5],log2 fold change [6],log2 fold change [7],log2 fold change [8],log2 fold change [9],log2 fold change [10],log2 fold change [11],log2 fold change [12],log2 fold change [13],log2 fold change [14],log2 fold change [15],log2 fold change [16],log2 fold change [17],log2 fold change [18],log2 fold change [19],log2 fold change [20]
SMC1B isoform 3 (UniProt Q8NDV3),0.149,0.002,0.003,-0.073,0.024,-0.071,0.055,-0.02,0.038,0,0.147,0.028,0.039,-0.03,0.027,-0.03,0.044,–,–,–
SPA17 (UniProt Q15506),-0.013,-0.004,0.021,0.005,0.09,0.022,0.004,0.021,0.021,–,0.056,0.038,-0.007,-0.032,–,-0.038,–,-0.639 (active),0.245,-0.208
TANK (UniProt Q92844),0.023,0.004,0.007,-0.026,-0.02,0.004,0.01,0,-0.043,0.25,0.044,0.068,-0.006,-0.309 (active),-0.006,-0.024,-0.047,0.18,-0.054,0.066
SURF2 (UniProt Q15527),-0.009,-0.002,-0.007,0.049,0.002,0.127,0.004,-0.007,-0.276,–,0.016,0.013,-0.001,-0.319 (active),-0.005,0.011,-0.041,-0.063,0.02,-0.02
SSX5 isoform 2 (UniProt O60225),0.143,0.062,-0.065,-0.188,0.013,0.031,–,–,-0.015,0.038,-0.026,–,-0.082,-0.271,-0.172,-0.002,0.005,-0.926 (active),0.049,-0.096
SH3BP2 isoform 4 (UniProt P78314),0.087,-0.017,-0.075,–,-0.052,0.029,0.006,0.02,0.026,0.03,-0.054,0.099,–,–,–,0.053,–,-0.04,0.089,-0.023
STMN3 (UniProt Q9NZ72),-0.123,-0.006,0.098,0.096,0.002,-0.066,0.053,0.009,0.009,0.014,0.023,0.029,-0.015,-0.021,-0.082,-0.012,-0.041,–,–,–
SSB (UniProt P05455),-0.004,-0.02,-0.001,-0.011,0.011,0.002,-0.015,-0.016,0.018,-0.02,-0.019,-0.015,-0.029,0.022,-0.003,0.002,-0.008,0.011,-0.021,0.057
SPC25 (UniProt Q9HBM1),0.011,-0.008,0.036,0.006,-0.019,0.012,0.013,-0.013,0.009,0.024,-0.017,-0.014,0.034,0.014,-0.008,-0.043,-0.011,-0.083,-0.004,-0.015
SLC38A10 (UniProt Q9HBR0),0.1,-0.008,0.014,0.111,-0.015,-0.022,0.024,0.015,0.074,-0.015,0.023,0.04,0.037,-0.06,-0.032,0.032,-0.046,-0.229 (active),0.022,-0.036
SHKBP1 (UniProt Q8TBC3),0.079,-0.017,0.03,-0.038,0.033,-0.058,0.013,0.017,-0.018,-0.002,0.115,0.046,-0.05,0.274 (active),0.019,0.001,0.023,-0.093,0.103,-0.038
SMC4 (UniProt Q9NTJ3),0.002,0.001,0.022,-0.059,-0.041,0.006,0.015,0.012,-0.079,-0.006,-0.003,-0.008,0.004,0.024,0.001,0,-0.024,0.053,-0.118,0.03
SMC4 (UniProt C9JJ64),–,–,0.152,–,–,–,–,–,–,–,–,–,–,–,–,–,–,–,–,–
SIX5 (UniProt Q8N196),–,0.031,-0.026,–,-0.046,0.084,-0.093,-0.009,0.117,0.015,–,0.043,–,–,0.023,0.008,0.13,0.538,-0.132,0.159
SMIM1 (UniProt B2RUZ4),–,0.013,0.002,-0.108,0.026,-0.096,–,0.088,0.123,0.097,–,–,0.226,-0.07,-0.149,0.022,-0.279,-0.036,-0.222,-0.031
SHB (UniProt Q15464),–,-0.049,–,–,0.072,0.113,0.003,-0.003,-0.108,0.169,–,0.067,–,–,–,0.034,–,-0.125,-0.162,-0.139
SNIP1 (UniProt Q8TAD8),–,–,–,–,–,–,–,–,–,–,–,–,–,–,-0.024,–,-0.015,–,–,–
SIN3B (UniProt O75182),-0.042,–,–,-0.092,–,–,–,-0.099,–,–,0.185,–,0.12,0.272,-0.064,–,0.793,-0.061,0.267,-0.463
SKP2 (UniProt Q13309),0.417,0.093,–,0.193,0.05,0.025,-0.011,0.032,-0.077,0.044,0.189,0.03,-0.053,0.085,0.01,0.173,0.058,0.121,-0.008,-0.048
